From PubChem BioAssay (EPA / NIEHS) come the findings set out here.

Activity calls are given as the source filed them. Rule for the calls: active = hit-call score of the fitted dose curve at least 0.9, where 1 is the maximum; inactive = score below 0.9.

Assay [1] can be described thus: APR_HepG2_CellCycleArrest_24hr: Apredica 24-hour HepG2 Assay for Cell Cycle Arrest (AID 2282905).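 Note: cell cycle arrest scored as ratio of 2N to 4N nuclear DNA content.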 Conditions: imaging, actives raise or lower the signal. A digest of the protocol: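 Readout: Hoechst 33342 nuclear DNA content by high-content fluorescent imaging, six images/well, 20x. Human HepG2 liver cells, 24 hr compound exposure, 0.39–200 uM, final DMSO 0.5% v/v. Gain or loss fitted relative to DMSO baseline.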

Assay [2] is described as follows: APR_HepG2_NuclearSize_24hr: Apredica 24-hour HepG2 Assay for Nuclear Size (AID 2282907). The conditions noted are these: high-content imaging, actives raise or lower the signal. A digest of the protocol: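 Read-out: nuclear diameter from Hoechst 33342 (2 ug/mL) imaging of fixed HepG2 cells, 20x, six fields/well. Compounds ran at 0.39–200 uM for 24 hr, 0.5% DMSO final. Gain or loss was fitted bidirectionally relative to the DMSO baseline.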

Assay [3] in a line: APR_HepG2_CellLoss_24hr: Apredica 24-hour HepG2 Assay for Cell Loss (AID 2282908).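 For AC50: fit in both directions so a hit may be cell loss or gain.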 The conditions noted are these: high-content imaging. A digest of the protocol:
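Read-out: Hoechst 33342-stained nuclei counted by automated fluorescence imaging after formaldehyde fixation and Triton permeabilization. Ten concentrations, 0.39 to 200 uM, duplicate wells, 0.5% DMSO final. Gain or loss of signal fitted relative to DMSO baseline.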

A short description of assay [4]: APR_HepG2_MicrotubuleCSK_24hr: Apredica 24-hour HepG2 Assay for Microtubule CSK Stabilty (AID 2282909). Conditions: HepG2 microtubule cytoskeleton imaging, actives raise or lower the signal. A digest of the protocol: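 Read-out: alpha-tubulin immunofluorescence intensity by automated high-content imaging of fixed HepG2 cells after 24 h compound treatment. Ten concentrations, 0.39 to 200 uM, in duplicate; DMSO 0.5% v/v. Taxol positive control; DMSO-normalized bidirectional curve fitting.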

Assay [5] in a line: APR_HepG2_MitoticArrest_24hr: Apredica 24-hour HepG2 Assay for Mitotic Arrest (AID 2282910). Conditions: high-content imaging, actives raise or lower the signal. A digest of the protocol: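 HepG2, 24 hr dosing, 0.39–200 uM, 0.5% DMSO final. Formaldehyde-fixed, Triton-permeabilised, anti-phospho-histone H3 plus Hoechst. ArrayScan imaging at 20x; bidirectional fit vs DMSO baseline.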

The nature of assay [6]: APR_HepG2_MitoMembPot_24hr: Apredica 24-hour HepG2 Assay for Mitochondrial Membrane Potential (AID 2282911). Conditions: imaging, actives raise or lower the signal. A digest of the protocol: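 Mitochondrial dye uptake (MitoTracker Red CMXRos, 250 nM, 30 min pre-fixation) in HepG2 after 24 hr compound exposure, 0.39–200 uM; ArrayScan images at 20x, activity fitted in both directions relative to DMSO.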

A short description of assay [7]: APR_HepG2_MitoMass_24hr: Apredica 24-hour HepG2 Assay for Mitochondrial Mass (AID 2282912). Conditions: high-content imaging, actives raise or lower the signal. A digest of the protocol:
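HepG2, 24 hr dosing, 10 concentrations 0.39–200 uM in duplicate, DMSO 0.5% final. MitoTracker Red CMXRos 250 nM, 30 min pre-fix; 3.7% formaldehyde fix. Imaging-based fluorescence intensity; gain/loss fit vs DMSO baseline.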

The nature of assay [8]: APR_HepG2_p53Act_24hr: Apredica 24-hour HepG2 Assay for p53 Activation (AID 2282913).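 Note: p53 protein immunofluorescence averaged per cell in HepG2 with Hoechst nuclei.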 The conditions noted are these: high-content imaging, actives raise or lower the signal. A digest of the protocol: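 Following 24 hr dosing of HepG2 at 0.39–200 uM, the cells undergo formaldehyde fixation, Triton permeabilization and multiplexed antibody labeling that includes p53 (Cy5). Signal from the imaging is referenced to DMSO solvent controls.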

Assay [9] in a line: APR_HepG2_CellCycleArrest_72hr: Apredica 72-hour HepG2 Assay for Cell Cycle Arrest (AID 2282914). The conditions noted are these: high-content imaging, actives raise or lower the signal. A digest of the protocol: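 Using multiplexed high-content imaging, HepG2 nuclei stained with Hoechst 33342 (2 ug/mL) were analysed for DNA content after fixation and permeabilization. Treatment lasted 72 hr across 0.39–200 uM in duplicate with final DMSO 0.5% v/v; DMSO served as negative control.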

Assay [10] in a line: APR_HepG2_P-H2AX_72hr: Apredica 72-hour HepG2 Assay for H2AX Phosphorylation (AID 2282916).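 Note: phospho-histone H2A.x immunostain intensity per cell marking DNA damage.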 The conditions noted are these: imaging, actives raise or lower the signal. A digest of the protocol:
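Readout: phospho-H2A.x immunofluorescence (FITC secondary) plus Hoechst nuclear stain, high-content imaging at 20x, six fields/well. HepG2, 72 hr compound exposure, 0.39–200 uM, final DMSO 0.5% v/v. Gain or loss fitted relative to DMSO baseline.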

The nature of assay [11]: APR_HepG2_MitoMembPot_72hr: Apredica 72-hour HepG2 Assay for Mitochondrial Membrane Potential (AID 2282917). The conditions noted are these: imaging, actives raise or lower the signal. A digest of the protocol: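 HepG2 cells dosed 72 hr with compound at 0.39–200 uM in duplicate, 0.5% v/v DMSO final. Mitochondria stained with 250 nM MitoTracker Red CMXRos for 30 min before formaldehyde fixation, imaged by high-content fluorescence; bidirectional fit versus DMSO.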

Assay [12] is described as follows: APR_HepG2_MitoticArrest_72hr: Apredica 72-hour HepG2 Assay for Mitotic Arrest (AID 2282918). Conditions: high-content imaging, actives raise or lower the signal. A digest of the protocol: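 Using high-content imaging of fixed HepG2 cells, phospho-histone H3 signal was measured following a 72 hr incubation with ten-point compound dilutions up to 200 uM. DMSO served as the negative control and baseline for bidirectional curve fitting.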

A short description of assay [13]: APR_HepG2_MicrotubuleCSK_72hr: Apredica 72-hour HepG2 Assay for Microtubule CSK Stabilty (AID 2282919). Conditions: HepG2 microtubule cytoskeleton, high-content imaging, actives raise or lower the signal. A digest of the protocol: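 HepG2, 72 hr cmpd exposure, 0.39–200 uM (10 pts, duplicate), 0.5% DMSO. 3.7% formaldehyde fix, 0.5% Triton perm, anti-alpha-tubulin/Cy5 plus Hoechst. HCS fluorescence intensity; bidirectional fit vs DMSO baseline; taxol as positive control.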

A short description of assay [14]: APR_HepG2_P-H2AX_24hr: Apredica 24-hour HepG2 Assay for H2AX Phosphorylation (AID 2282920). The conditions noted are these: high-content imaging, actives raise or lower the signal. A digest of the protocol: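 Human HepG2 liver cells, treated 24 hr with test chemicals (0.39–200 uM, final DMSO 0.5% v/v), are fixed and co-stained for phospho-H2A.x and c-Jun with Hoechst. Imaged intensity is fitted in both directions against DMSO controls.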

Assay [15] in a line: APR_HepG2_StressKinase_72hr: Apredica 72-hour HepG2 Assay for Stress Kinase (AID 2282921). The conditions noted are these: HepG2 stress kinase (phospho-c-Jun) imaging, actives raise or lower the signal. A digest of the protocol:
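Phospho-c-Jun immunofluorescence measured by high-content imaging at 20x, six fields per well; bidirectional curve fitting against DMSO as baseline. Dosing: 0.39–200 uM, 72 h, 0.5% DMSO final.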

A short description of assay [16]: APR_HepG2_StressKinase_24hr: Apredica 24-hour HepG2 Assay for Stress Kinase (AID 2282922). The conditions noted are these: HepG2 stress kinase (phospho-c-Jun) imaging, actives raise or lower the signal. A digest of the protocol:
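Read-out: phospho-c-Jun immunofluorescence (Cy3 secondary) quantified by high-content imaging at 20x, nuclei defined by Hoechst 33342. Human HepG2 liver cells dosed 24 hr, 0.39–200 uM, DMSO 0.5% v/v; gain or loss of signal fitted relative to DMSO.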

Assay [17] is described as follows: APR_HepG2_p53Act_72hr: Apredica 72-hour HepG2 Assay for p53 Activation (AID 2282923).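 Note: average cellular p53 protein immunofluorescence intensity in HepG2 cells.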 Conditions: high-content imaging, actives raise or lower the signal. A digest of the protocol: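 Readout: p53 immunofluorescence quantified by automated high-content imaging at 20x, six fields per well, nuclei located via Hoechst. Dosing ran 72 hr over ten concentrations from 0.39 to 200 uM; bidirectional curve fitting against DMSO baseline.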

Assay [18] is described as follows: APR_HepG2_MitoMass_72hr: Apredica 72-hour HepG2 Assay for Mitochondrial Mass (AID 2282924).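 Note: MitoTracker Red CMXRos stain intensity per cell imaged as mitochondrial mass.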 Conditions: high-content imaging, actives raise or lower the signal. A digest of the protocol:
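Read-out: MitoTracker Red fluorescence intensity from automated imaging (20x, six fields per well) in human HepG2 liver cells. Dosing ran 72 hr, 0.39–200 uM, 0.5% DMSO; bidirectional curve fitting versus DMSO baseline.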

A short description of assay [19]: APR_HepG2_NuclearSize_72hr: Apredica 72-hour HepG2 Assay for Nuclear Size (AID 2282925). The conditions noted are these: high-content imaging, actives raise or lower the signal. A digest of the protocol:
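Read-out: nuclear diameter from Hoechst 33342 images (ArrayScan, 20x, six fields/well), via cell-cycle image analysis. HepG2 were dosed 0.39–200 uM for 72 hr in 0.5% DMSO. Bidirectional fit relative to DMSO.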

Usually AC50 stands for the concentration at which the activity in the assay is half-maximal.

With `CN(C)c1ccc(C(=C2C=CC(=[N+](C)C)C=C2)c2ccc(N(C)C)cc2)cc1`, the AC50 was 0.747 µM (active) in assay [1]; 6.05 µM (active) in assay [3]; 22 µM (active) in [4]; 4.66 µM (active) in assay [5]; 27.3 µM (active) in assay [6]; 2.93 µM (active) in assay [8]. In addition, the AC50 in [9] was 0.407 µM (active); in assay [10], 4.24 µM (active); in assay [11], 0.384 µM (active); in assay [12], 4.11 µM (active); in [13], 12.4 µM (active); in [14], 4.3 µM (active). Also, the AC50 in [15] is 40 µM (active); in assay [16], 6.59 µM (active); in assay [17] it was 19.9 µM (active); in assay [18], 0.0403 µM (active). Also, the compound was classed as inactive in assay [2], in [7] and in assay [19].

`O=C(Nc1ccc(Cl)cc1)Nc1ccc(Cl)c(Cl)c1`: the AC50 in [1] was 7.09 µM (active); in [3], 4.01 µM (active); in assay [6], 13.8 µM (active); in assay [8], 3.93 µM (active); in [9] it was 16.6 µM (active); in [10], 6.38 µM (active). Also, the AC50 was 5.5 µM (active) in [12]; 6.77 µM (active) in [13]; 4.63 µM (active) in [14]; 7.87 µM (active) in [15]; 5.61 µM (active) in assay [17]. Further, the result in assay [2], in assay [4], in assay [5], in [7], in [16] and in assay [18] was inactive. In addition, in [19], the call was inactive.

Consider `CC[C@H](NC(=O)c1cc(F)ccc1NS(=O)(=O)c1cccc2cccnc12)c1ccccc1`, for which the compound was classed as inactive in [1], in assay [2], in [3], in [4], in assay [5] and in assay [7]. Further, the outcome in [8], in [9], in assay [10], in assay [13], in assay [14] and in [15] was inactive. In addition, the call in assay [16], in assay [17], in assay [18] and in assay [19] was inactive. For the same compound, the values for the AC50 in assay [6] and in assay [12] were 105 µM (active) and 92.5 µM (active), respectively.

Take `Cc1ccc(C(C)C)cc1`: the result in assay [1], in assay [2], in [3], in [4], in [5] and in assay [6] was inactive. In addition, the call in [7], in [8], in assay [9], in assay [10], in assay [12] and in assay [13] was inactive. In addition, the outcome in [14], in [15], in [16], in [17], in [18] and in assay [19] was inactive.

For the compound `Cc1ncc(CO)c(CO)c1O`, the compound was called inactive in assay [1], in assay [2], in assay [3], in [4], in assay [5] and in assay [6]. Besides, the compound was called inactive in [7], in assay [8], in [9], in assay [10], in [11] and in assay [12]. The result in assay [13], in assay [14], in assay [15], in [16], in [17] and in [18] was inactive. Besides, the call in assay [19] was inactive.

On to `CC1(C)NC(=O)N(c2ccc([N+](=O)[O-])c(C(F)(F)F)c2)C1=O`, for which the compound was classed as inactive in [1], in assay [2], in assay [3], in assay [4], in assay [5] and in assay [6]. The result in assay [7], in [8], in assay [9], in assay [10], in [12] and in [13] was inactive. For the same compound, the compound was called inactive in [14], in assay [15], in [16], in [17], in assay [18] and in assay [19].
